Data: PubChem BioAssay (Tox21)
Results filed as inconclusive are left out. The source made the active and inactive calls. Unless noted, calls follow the shape of the dose curve; as a rule, active = well fitted curve in the direction sought with a large enough effect in the repeat runs; inconclusive = weak or mixed curves; inactive = no such curve, though single readings can be large; an effect the other way counts as inactive or inconclusive.

Tests used:
[1] = qHTS assay to identify small molecule HDAC inhibitors (AID 1259364); also: potency is read from the fitted curve at half-maximal effect;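 also: wild-type HCT-116 cells with endogenous class I/II HDAC activity; nearly all actives have a fitted effect of over 45% in size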
Outline: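 Quantitative high-throughput format: overnight-seeded HCT-116 cells got compounds for 2 hr at 37C; HDAC-Glo I/II reagent added, 30 min RT, luminescence measured.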

[2] = qHTS assay to identify small molecule HDAC inhibitors - cell viability counter screen (AID 1259365); also: series mostly up to about 92 µM; nearly all actives have a fitted effect of over 50% in size
Outline: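 Viability readout: CellTiter-Glo luminescence. Wild-type HCT-116 cells, 2hr compound treatment following overnight attachment at 37 C.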

[3] = qHTS assay to identify small molecule antagonists of the sonic hedgehog signaling (Shh) pathway - cell viability counter screen (AID 1259367); also: nearly all actives have a fitted effect of over 55% in size; also: potency is read from the fitted curve at half-maximal effect
Outline: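 Cytotoxicity was assessed in parallel with Shh reporter activity by measuring live-cell protease fluorescence (CellTiter-Fluor) in NIH/3T3 cells stably carrying Gli1-Luc, treated with compound under conditioned medium stimulation for 23 hr plus 1 hr reagent incubation.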

[4] = qHTS assay to identify small molecule agonists of the sonic hedgehog signaling (Shh) pathway (AID 1259368; calls by dose curve;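 also: NIH/3T3-derived 3T3Gli1-Luc cells carrying a stable Gli1-driven firefly luciferase reporter; series mostly up to about 92 µM; nearly all actives have a fitted effect of over 15% in size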)
Outline: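 Quantitative high-throughput format using a Gli1-driven firefly luciferase reporter line derived from NIH/3T3 cells. After a 24 hr compound treatment at 37 C and 5% CO2, luminescence reported Gli1 response element activity.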

[5] = qHTS assay to identify small molecule antagonists of the sonic hedgehog signaling (Shh) pathway (AID 1259369; calls by dose curve; also: nearly all actives have a fitted effect of over 45% in size; also: potency is read from the fitted curve at half-maximal effect)
Outline: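 Stable Gli1-Luc reporter NIH/3T3 clone; quantitative HTS in stimulated mode with conditioned medium. Luminescence measured after 24hr compound treatment at 37 C.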

[6] = qHTS assay to identify small molecule agonists of the androgen receptor (AR) signaling pathway in the presence of an antagonist - cell viability counter screen (AID 1259379); also: nearly all actives have a fitted effect of over 25% in size; also: potency is read from the fitted curve at half-maximal effect
Outline: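 Nilutamide-containing (3.0uM final) MDA-kb2 cultures, 3,000 cells/well, were treated with compounds across 15 concentrations. After 16 hr at 37C with no CO2, cell viability was determined by CellTiter-Fluor fluorescence in the luciferase assay wells.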

[7] = qHTS assay to identify small molecule agonists of the sonic hedgehog signaling (Shh) pathway - cell viability counter screen (AID 1259366); also: nearly all actives have a fitted effect of over 50% in size; also: potency is read from the fitted curve at half-maximal effect
Outline: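 Viability measured fluorometrically (CellTiter-Fluor, 1hr, 37C) in 3T3 Gli1-Luc reporter cells after 23hr compound exposure within a 24hr incubation at 37C/5% CO2.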

[8] = biological target: Estrogen receptor beta (Homo sapiens) (UniProt Q92731); test: qHTS assay to identify small molecule agonists of the estrogen receptor beta (ER-beta) signaling pathway (AID 1259377; active = well fitted activation curve with a large enough effect in the signal ratio in the repeat runs, not every such curve was filed as active; the % refers to the signal ratio)
Outline: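 A UAS-controlled beta-lactamase reporter in ER-beta-UAS-bla HEK293T cells reports receptor activation. Compounds act for 16 hr at 37C in 2% charcoal-stripped serum, and a FRET substrate is read by fluorescence after 2 hours.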

[9] = biological target: Estrogen receptor beta (Homo sapiens) (UniProt Q92731); test: qHTS assay to identify small molecule antagonists of the estrogen receptor beta (ER-beta) signaling pathway (AID 1259378; active = well fitted inhibition curve with a large enough effect in the signal ratio in the repeat runs, not every such curve was filed as active; the % refers to the signal ratio; also: potency is read from the fitted curve at half-maximal effect)
Outline: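 ER-beta-UAS-bla HEK293T (GripTite) cells in 2% charcoal-stripped FBS medium were preincubated 6 hr at 37C, dosed with compound, then stimulated with 1 nM E2 (final) for 16 hr; beta-lactamase reporter read by B/G FRET fluorescence after 2 hr substrate loading.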

Measured: Potency

Sequence of Estrogen receptor beta (Homo sapiens) (Q92731 whole entry, looked up): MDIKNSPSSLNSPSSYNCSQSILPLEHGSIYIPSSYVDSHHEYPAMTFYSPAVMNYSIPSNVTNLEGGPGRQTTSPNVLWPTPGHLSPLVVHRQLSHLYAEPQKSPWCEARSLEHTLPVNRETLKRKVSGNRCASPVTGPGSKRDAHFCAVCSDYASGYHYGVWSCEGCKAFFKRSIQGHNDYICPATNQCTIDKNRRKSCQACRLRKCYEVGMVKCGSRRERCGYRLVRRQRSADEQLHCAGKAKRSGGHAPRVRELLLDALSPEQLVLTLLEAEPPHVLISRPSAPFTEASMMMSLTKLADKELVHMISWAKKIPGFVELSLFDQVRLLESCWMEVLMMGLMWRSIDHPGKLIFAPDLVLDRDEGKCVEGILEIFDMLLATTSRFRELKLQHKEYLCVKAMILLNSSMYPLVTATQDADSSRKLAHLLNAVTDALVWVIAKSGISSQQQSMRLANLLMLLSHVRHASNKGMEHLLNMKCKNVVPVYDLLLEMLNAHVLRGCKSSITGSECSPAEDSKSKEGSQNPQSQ

CCSCC
inactive: [1] | [2] | [4] | [6]
active: [3] 57.6 µM | [5] 18.2 µM

[Cl][Dy]([Cl])[Cl]
active: [5] 8.63 µM
inactive: [1] | [2] | [3] | [4] | [6]

CC(Cc1ccc(O)c(O)c1)C(C)Cc1ccc(O)c(O)c1 (stereo unspecified)
active: [5] 13.7 µM
inactive: [1] | [2] | [4]

O=C1C=CC(=O)N1c1cccc(N2C(=O)C=CC2=O)c1
active: [7] 8.63 µM | [3] 7.7 µM | [5] 1.72 µM | [9] 61.1 µM
inactive: [1] | [4] | [8]

CC(C)c1ccc2sc3ccccc3c(=O)c2c1
active: [1] 1.72 µM
not listed: [2] | [4]
inactive: all other assays above

[Cl][Eu]([Cl])[Cl]
active: [5] 7.7 µM
inactive: [1] | [2] | [4] | [6]

COCCC(=O)OC
inactive: [1] | [2] | [4] | [6]

COc1cc([C@@H]2c3cc4c(cc3[C@@H](O[C@@H]3O[C@@H]5CO[C@@H](C)O[C@H]5[C@H](O)[C@H]3O)[C@H]3COC(=O)[C@H]23)OCO4)cc(OC)c1O
active: [3] 60.4 µM
inactive: [1] | [2] | [4] | [8] | [9]

NCc1cccc(C2CCN(C(=O)c3ccc(C#Cc4ccccc4F)o3)CC2)c1
inactive: [1] | [4] | [8]
active: [7] 30.6 µM | [3] 24.3 µM | [5] 6.11 µM | [9] 54.5 µM

Nc1ccc(Cl)c([N+](=O)[O-])c1
inactive: [1] | [2] | [4] | [6]

O=C(CCCCCCCCc1cccnc1)N1CCC(C=C(c2ccccc2)c2ccccc2)CC1
active: [5] 17.2 µM | [9] 15.4 µM | [6] 61.1 µM
not listed: [7]
inactive: all other assays above

CCCCCc1ccc(O)cc1
inactive: [1] | [2] | [4] | [9] | [6]

CC1(C)[C@H]2CC[C@]1(C)C(=O)C2
not listed: [5] | [7] | [8]
inactive: all other assays above

N#Cc1nc(Cl)c(Cl)c(Cl)c1Cl
inactive: [1] | [4]
active: [7] 5.45 µM | [3] 10.9 µM | [6] 24.3 µM

COc1cccc(-c2ccc(/C=C\CN3CCCCCC3)cc2Cl)c1
inactive: [1] | [2] | [4] | [8]
active: [5] 10.8 µM

CCN(CCC#N)c1ccc(N=Nc2ccc([N+](=O)[O-])cc2)cc1
active: [1] 15.4 µM
not listed: [2]
inactive: all other assays above

CCC(C)(C)c1ccc(CC(C)CN2C[C@@H](C)O[C@@H](C)C2)cc1 (stereo partly specified)
inactive: [2] | [7] | [3] | [4]

C=C1C(CCl)(CCl)C2(Cl)C(Cl)C(Cl)C1(Cl)C2(Cl)Cl (stereo unspecified)
active: [9] 27 µM
inactive: [1] | [2] | [3] | [4]

Cc1ccc(Cl)c(N)c1Cl
active: [3] 61.1 µM | [5] 21.7 µM
not listed: [7] | [8]
inactive: all other assays above

CCOc1ccc([N+](=O)[O-])cc1
inactive: [1] | [2] | [3] | [4] | [8]
active: [9] 9.83 µM

[Cl][Sc]([Cl])[Cl]
not listed: [7] | [8] | [9]
inactive: all other assays above

CC/C=C\C/C=C\C/C=C\CCCCCCCC(=O)OC
active: [5] 43.3 µM
inactive: [1] | [2] | [4]

Oc1cccc2c(O)cccc12
active: [3] 30.6 µM | [5] 10.9 µM
inactive: [1] | [2] | [4] | [6]

CC/C(=C(/c1ccc(O)cc1)c1ccc(OCCN(C)C)cc1)c1ccccc1
inactive: [1] | [4]
active: [7] 18 µM | [3] 18 µM | [5] 14.3 µM | [6] 40.3 µM

c1ccc2cc3c4ccccc4c4ccccc4c3cc2c1
not listed: [2] | [8]
inactive: all other assays above

CCCCCCCCCC[N+](C)(CCCCCCCCCC)CCC[Si](OC)(OC)OC
inactive: [1] | [4] | [9]

CCCCCCCC1CCC(=O)O1 (stereo unspecified)
inactive: [1] | [4]

CC1=C(/C=C/C(C)=C/C=C/C(C)=C\C(=O)O)C(C)(C)CCC1
inactive: [2] | [7] | [3]

CCN(CC)c1ccc2c(c1)Oc1cc(N(CC)CC)ccc1C21OC(=O)c2ccccc21
inactive: [1] | [4]
active: [7] 3.76 µM | [3] 3.35 µM
